Hits are enriched below; roughly 19% of the tested compounds scored in any of these assays.
TDP1 cell noCPT – qHTS for Inhibitors of human tyrosyl-DNA phosphodiesterase 1 (TDP1): qHTS in cells in absence of CPT; DT40 Tdp1-/- hTDP1 cells, no CPT, ATP luminescence, 48 h; Potency, µM (doses to about 46.2 µM), for the others: at the highest dose activity change, negative = growth inhibition, actives largely listed as inhibitors; actives 15% (n = 420,000); AID 686978, 2013; further: nearly all actives have a fitted effect of over 55% in size
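Chicken DT40 Tdp1-/- cells stably complemented with human TDP1 were seeded at 400 cells/well with DMSO in place of 20 nM camptothecin. After compound pinning, cells grew at least 48 hr at 37 °C; viability read by CellTiter-Glo luminescence.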
RORgamma inh – ROR gamma (mouse) transcription inhibition; actives 5.4% (n = 310,000); Drosophila S2 Gal4-RORgamma UAS-luciferase reporter, 20 h; Potency, µM (top dose mostly 53.6 µM), inactives show at the highest dose activity change, negative = inhibition, actives largely listed as inhibitors; AID 2551; further: nearly all actives have a fitted effect of over 60% in size
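Stable Schneider cell line, Gal4 DNA-binding domain fused to ROR gamma, UAS-luciferase. Cmpd 1 hr RT → CuSO4 700 uM final → 20 hr RT → luciferase reagent 10 min → luminescence.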
TDP1 inh – inhibitors of human tyrosyl-DNA phosphodiesterase TDP1 | Q9NUW8 | recombinant TDP1, AlphaScreen DNA substrate cleavage | Potency, µM (highest dose often 130 µM), inactives show at the top dose activity change, negative = inhibition, actives largely listed as inhibitors | actives 0.28% (n = 350,000) | AID 485290; further: nearly all actives have a fitted effect of over 40% in size
Target sequence (Q9NUW8 whole entry, looked up): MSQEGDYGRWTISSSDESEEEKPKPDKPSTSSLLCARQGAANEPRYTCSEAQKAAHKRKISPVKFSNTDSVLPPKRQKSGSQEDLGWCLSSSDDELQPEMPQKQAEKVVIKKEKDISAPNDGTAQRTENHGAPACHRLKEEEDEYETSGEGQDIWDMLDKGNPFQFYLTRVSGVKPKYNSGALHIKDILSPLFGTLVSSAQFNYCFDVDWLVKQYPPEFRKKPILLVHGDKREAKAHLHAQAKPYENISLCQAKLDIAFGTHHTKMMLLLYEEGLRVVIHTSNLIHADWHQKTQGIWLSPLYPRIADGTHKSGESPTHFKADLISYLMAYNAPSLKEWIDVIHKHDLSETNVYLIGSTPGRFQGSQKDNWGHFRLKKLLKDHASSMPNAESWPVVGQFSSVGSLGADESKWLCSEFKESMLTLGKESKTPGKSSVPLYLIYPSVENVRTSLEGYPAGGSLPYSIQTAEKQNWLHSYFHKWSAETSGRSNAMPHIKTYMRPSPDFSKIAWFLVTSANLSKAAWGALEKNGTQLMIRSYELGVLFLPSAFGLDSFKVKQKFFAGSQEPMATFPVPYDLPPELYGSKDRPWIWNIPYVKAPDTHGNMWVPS
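Enzyme-compound mixtures sat 15 min at room temperature, followed by a 5 min reaction with 15 nM final substrate and 10 min with AlphaScreen beads. Recombinant human Tdp1 was used at 1 nM final.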
Gal4-VP16 FLuc – Gal4-VP16 reporter inhibition counter-screen; Drosophila S2 Gal4-VP16 UAS-luciferase, luminescence, 20 h; Potency, µM (titrated, usually from 53.6 µM), inactives show at the highest dose activity, negative = inhibition, hits mostly inhibitors; actives 3.5% (n = 310,000);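 further: Gal4-VP16 expression switched on by copper sulfate through the metallothionein promoter; nearly all actives have a fitted effect of over 50% in size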
DT40 TDP1 CPT – growth inhibition of DT40 Tdp1-/-;hTDP1 cells with camptothecin (screen for TDP1 inhibitors). Potency, µM (series often up to 46.2 µM), for the others: top-dose activity change, negative = growth inhibition, actives largely listed as inhibitors. chicken DT40 Tdp1-/-;hTDP1 cells + 20 nM CPT, ATP luminescence, 48 h. actives 12% (n = 420,000). AID 686979; further: nearly all actives have a fitted effect of over 55% in size
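Chicken DT40 Tdp1-/- cells complemented with human TDP1, 400 cells/well, exposed to compounds plus 20 nM camptothecin for at least 48 h at 37 C; viability read as ATP content by CellTiter-Glo luminescence.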
* = called active by the depositor; ? = inconclusive; · = no result given; [ ] = dose if it differs, or a comment. The call rests on the fitted dose curve; in most records, active means well fitted curve in the direction sought with a large enough effect; inconclusive means small, poorly fitted or top-dose-only effect, or another doubt; inactive means no such curve, though single readings can be large; an effect the other way counts as inactive or inconclusive. On the % scale 0 is the no-effect control and ±100 the full control effect; potency means the concentration at half of the fitted maximal effect.

SMILES	TDP1 cell noCPT	RORgamma inh	TDP1 inh	Gal4-VP16 FLuc	DT40 TDP1 CPT
CN(CC(=O)Nc1ccc(S(=O)(=O)N2CCCC2)cc1)CC(=O)Nc1cccc(F)c1	23µM*	30%	0%	-5%	18µM*
Cc1nnc(NC2(C(F)(F)F)C(=O)Nc3c2c(=O)n(C)c(=O)n3C)s1 (configuration not stated)	3%	-19%	4%	0%	-1%
CCc1ccc(-n2c(=O)c3cccnc3n2CC(=O)Nc2cc(F)ccc2F)cc1	8.2µM*	·	8%	·	2.6µM*
COc1cc(OC)c(OC)cc1CN1CCN(Cc2cccc(F)c2)CC1	-3%	-39%[1.91 µM]	·	8%	-26%
COc1cc(CCCN2CCNC[C@@H]2Cc2ccccc2)cc(OC)c1OC	6%	·	-5%	·	-10%
CC(C(=O)NC1=NCCS1)N1C(=O)C2CC=CCC2C1=O (configuration not stated)	1%	-6%	7%	1%	-12%
CC(C)COc1ccc(CNC(=S)N/N=C/c2ccc([N+](=O)[O-])cc2)cc1	-28%	1.4µM*	7%	4.5µM*	-13%
Cc1cc2c(n1-c1ccc(C(=O)O)cc1)CCCCC2	·	-9%	·	-5%	·
COc1ccc(-c2n[nH]c(=S)n2Cc2ccccc2)cc1	?	7.9µM*	·	7.1µM*	-12%
CC1CN(CC(O)COC2CCC(C(C)(C)C)CC2)CC(C)O1 (configuration not stated)	-25%	-28%	2%	-2%	?
COc1ccc(-c2ccc(NS(=O)(=O)c3ccccc3Cl)cc2)nn1	18µM*	·	5%	·	21µM*
CCCNC(=O)c1ccccc1NC(=O)c1ccc(CSc2ccccc2)cc1	21µM*	-6%	0%	-4%[0.365 µM]	?
COc1ccc(CC(=O)NC(C)c2ccc3ccccc3c2)cc1 (configuration not stated)	-8%	11%	·	5%	-12%
CC(C)(C)OC(=O)N1CCC(c2c(C(=O)NC3CC3)cnn2-c2ccc(Cl)cc2)CC1	-16%	1%	2%	2%	?
COC(=O)c1sc(SC)nc1N	5%	9%	4%	2%	2%
CCOc1ccc(N2C(N)=NC(N)=NC2(C)C)cc1	6.5µM*	-5%	2%	0%	?
CC(C)C[C@@H](CN1CCCC1CN1C(=S)NC[C@@H]1Cc1ccc(O)cc1)N1C[C@H](Cc2ccccc2)N(CCc2ccccc2)C1=S (some centres not stated)	15µM*	·	·	·	?
CC1CCCCC1NC(=O)C1CC(=O)N(Cc2ccccc2)C1 (configuration not stated)	12µM*	27%	1%	4%	13µM*
CCc1ccccc1Nc1nc2ccccc2n1CC	?	14µM*	-3%	?	-11%
C=CS(=O)(=O)N(Cc1ccc(Cl)c(Cl)c1)C[C@@H](O)CO	21µM*	·	1%[56.1 µM]	·	21µM*
CCN(c1ccccc1)S(=O)(=O)c1ccc(OC)c(NC(=O)Cc2ccc(F)cc2)c1	18µM*	·	0%	·	?
O=C(COC(=O)c1cccc([N+](=O)[O-])c1)c1ccc(OCc2ccccc2)cc1	13µM*	35%	5%	-5%	?
COc1ccccc1Nc1c2c(nc3ccc(NC(=O)c4ccc(OC)c(OC)c4)cc13)CCCC2	15µM*	·	6%	·	23µM*
O=C(CSc1ccc2nnc(-c3cccnc3)n2n1)Nc1ccc(F)cc1F	-1%	22%	5%	-8%	10%
COc1ccc(NC(=O)Cn2nnc(C(=O)NCc3ccccc3)c2N)c(OC)c1	13µM*	-24%	-3%	?	?
SMILES	TDP1 cell noCPT	RORgamma inh	TDP1 inh	Gal4-VP16 FLuc	DT40 TDP1 CPT
Cc1noc(C)c1S(=O)(=O)N(CC(=O)NCc1ccc2c(c1)OCO2)c1ccc(C(C)C)cc1	?	0%	4%	0%	?
COc1cc2ncc(-c3ccccc3)nc2cc1OC	25µM*	·	6%	·	21µM*
Cc1[nH]nc2c1C(c1ccsc1C)C(C#N)=C(N)O2 (configuration not stated)	-24%	?	-4%	-3%	?
COc1ccc(NC(C)c2cc(Cl)ccc2O)cc1 (configuration not stated)	?	1%	16%	1%	-24%
Cc1ccc(NC(=O)c2ncn(CCCNCCCc3ccccc3)n2)cc1C	21µM*	·	·	·	?
O=C(NN1C(=O)C2C(C1=O)C1C=CC2C12CC2)c1ccccc1 (configuration not stated)	-2%	35%	1%	-18%	-12%
Cc1cccc(N2CCN(C(=O)CCn3c(=S)[nH]c4cc5c(cc4c3=O)OCO5)CC2C)c1 (configuration not stated)	23µM*	11%	5%	6%	16µM*
CCCC(=O)Nc1ccc(-c2nc3cc(C)c(C)cc3o2)cc1	-2%	1.3µM*	-1%	?	3%
Cc1c(C(=O)N(C)c2ccc(Cl)cc2)cnn1-c1ccccc1	4.6µM*	-8%[1.91 µM]	·	3%	?
O=C(Nc1cccc(Cl)c1Cl)c1csc([C@H]2C[C@H](O)[C@@H](CO)O2)n1	?	·	·	·	15µM*
Cc1nc(SCc2nc3c(C)cccc3[nH]2)c2oc3ccccc3c2n1	·	·	-3%	·	·
CNS(=O)(=O)c1cccc(C(=O)OCC(=O)Nc2sc3c(c2C#N)CCCCC3)c1	-5%	?	0%	-10%	4%
Cc1ccccc1OC(C)C(=O)NCCNC(=O)C(C)Oc1ccccc1C (configuration not stated)	?	·	1%	·	?
Cc1ccc(C(C(=O)NC2CCCCC2)N2CCC3(CC2)OCCO3)cc1 (configuration not stated)	-8%	1%	-2%	6%	-1%
CCNC(=S)N=Nc1c(O)[nH]c2ccc([N+](=O)[O-])cc12	4.1µM*	2µM*	4%	11µM*	3.3µM*
Cc1ccc(-c2csc3ncnc(Oc4ccc5c(C)cc(=O)oc5c4)c23)cc1	?	22%	5%	-13%	18µM*
CN1CC[C@]23c4ccccc4N[C@H]1[C@]21CCN(C)[C@H]3Nc2ccccc21	7%	·	·	·	0%
O=c1cc(CSc2ccccc2)[nH]c2ccc(F)cc12	16µM*	·	0%	·	12µM*
N[C@H]1CCN(O)C1=O	?	13%	19%	-9%	?
Cc1cccc(C(=O)NC2CC3CCCC(C2)N3C(=O)Nc2ccccc2)c1 (configuration not stated)	?	-10%	·	2%	-30%
CCCCc1c(O)nc(SCC(=O)c2ccccc2)n(-c2ccccc2)c1=O	2.6µM*	8%	3%	5%	2.9µM*

High-throughput results from PubChem BioAssay.
